# ± gives the standard deviation.
# What was measured:
# Settings in all cases: modulator concentration 10 µM
# [1] = system: RAW-Dual (murine macrophage reporter line); assay: NF-kB reporter (SEAP) activity fold change vs agonist alone; higher = enhanced NF-kB activity
# Summary of the method: (§1)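 RAW-Dual murine macrophage reporter cells were seeded at 50 000 per well in 384-well plates and pre-incubated 1 hour at 37 °C with compound pin-transferred to 10 μM final. After 1 hour, a PRR agonist was added and cells incubated overnight. Supernatant NF-κB (SEAP, QUANTI-Blue, 620 nm absorbance) and IRF (Lucia luciferase, QUANTI-Luc, luminescence) signals were divided by the mean agonist-only control on the same plate to give fold change. Two replicate plates were averaged, with errors by propagation.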
# [2] = system: RAW-Dual (murine macrophage reporter line); assay: IRF reporter (Lucia luciferase) activity fold change vs agonist alone; higher = enhanced IRF activity
# Summary of the method: as §1
# [3] = system: RAW-Dual (murine macrophage reporter line); assay: viability score (confluency relative to resting cells, overnight) (fraction); higher = more viable, active = viable (0.7 or more)
# Summary of the method: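 RAW-Dual macrophages in 384-well plates were incubated overnight with compound, final concentration 10 μM. Confluency images from IncuCyte were processed in IncuCyte software into two masks covering all imaged wells. The viability score is each well's confluency relative to resting cells, and a compound met the cutoff when both masks exceeded 70% of resting cells.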
# [4] = agonist: CpG ODN 1826 0.5 ug/mL
Compound,"NF-kB reporter [1, 4]",NF-kB reporter ([1]; agonist: LPS 0.1 ug/mL),NF-kB reporter ([1]; agonist: MPLA […]),IRF reporter ([2]; agonist: 3'3'-cGAMP 10 ug/mL),IRF reporter ([2]; agonist: LPS 0.1 ug/mL),IRF reporter ([2]; agonist: MPLA […]),viability score [3]
CCNc1nc(S)nc(NC(C)C)n1,1.13 ± 0.085,1.03 ± 0.051,1.02 ± 0.024,0.731 ± 0.041,0.98 ± 0.13,0.927 ± 0.11,0.991 (active)
O=C(NC(=S)NNc1ccccc1)c1cc2ccccc2oc1=O,1.08 ± 0.23,1.16 ± 0.15,1.03 ± 0.11,0.861 ± 0.022,1.23 ± 0.16,1.12 ± 0.2,0.999 (active)
O=C1C(=CNCCN2CCOCC2)C(C(F)(F)F)=NN1c1nc2ccccc2s1,0.967 ± 0.079,1.01 ± 0.056,0.863 ± 0.06,0.947 ± 0.044,1.32 ± 0.17,0.98 ± 0.065,1.01 (active)
O=C(Nc1ccc(F)c([N+](=O)[O-])c1)c1cccs1,1.07 ± 0.072,1.2 ± 0.098,1.11 ± 0.067,0.964 ± 0.037,1.61 ± 0.14,1.37 ± 0.13,0.975 (active)
OCCOCCN1CCN(C(c2ccccc2)c2ccc(Cl)cc2)CC1 (stereo not drawn) [Prestw-133],1.07 ± 0.083,0.934 ± 0.071,1.07 ± 0.11,0.763 ± 0.024,1 ± 0.14,1.01 ± 0.21,1.04 (active)
CC1CCN(C2=NC(=O)C(=Cc3cccc4ccccc34)S2)CC1,1.06 ± 0.087,0.987 ± 0.076,0.954 ± 0.057,0.963 ± 0.05,1.54 ± 0.23,1.2 ± 0.18,1.01 (active)
O=C(CCCN1CCN(c2ccccn2)CC1)c1ccc(F)cc1,0.595 ± 0.084,1.05 ± 0.1,0.952 ± 0.056,0.924 ± 0.12,1.37 ± 0.12,1.15 ± 0.12,0.977 (active)
C=CC(=O)Nc1cccc(Oc2nc(Nc3ccc(N4CCN(C)CC4)cc3)nc3ccsc23)c1,0.0541 ± 0.0029,0.0574 ± 0.0052,0.184 ± 0.036,0.0243 ± 0.0019,0.0856 ± 0.0056,0.0904 ± 0.035,0.0526 (inactive)
Cc1cccc(Cn2cc(C=C3SC(=S)NC3=O)c3ccccc32)c1,0.681 ± 0.067,0.893 ± 0.043,1 ± 0.088,0.844 ± 0.045,0.955 ± 0.1,1.09 ± 0.17,1.02 (active)
CCN(CC)c1nc(-c2ccccc2Cl)c2cc(Br)ccc2n1,0.999 ± 0.081,0.975 ± 0.1,1.02 ± 0.042,0.786 ± 0.058,1.05 ± 0.14,1.14 ± 0.25,1 (active)
COc1ccc(C(=O)OCCCN2C(=O)c3ccccc3C2=O)cc1,0.926 ± 0.15,0.986 ± 0.093,0.916 ± 0.071,0.967 ± 0.036,1.26 ± 0.13,1.41 ± 0.2,1 (active)
CC1=C(CC(=O)O)c2cc(F)ccc2/C1=C\c1ccc(S(C)=O)cc1 (stereo not drawn),0.984 ± 0.14,0.828 ± 0.061,1.13 ± 0.098,1.09 ± 0.051,1.23 ± 0.073,1.41 ± 0.13,1 (active)
COc1ccc(-c2coc3cc(O)cc(O)c3c2=O)cc1,1.87 ± 0.54,1.27 ± 0.083,1.73 ± 0.13,0.919 ± 0.071,1.32 ± 0.18,1.37 ± 0.14,0.623 (inactive)
CN(C)c1ccc(C=C(C#N)c2nc(-c3cc4ccccc4oc3=O)cs2)cc1,0.972 ± 0.057,1.04 ± 0.13,0.955 ± 0.079,0.86 ± 0.03,1.36 ± 0.091,1.15 ± 0.24,1.01 (active)
